The full list was thinned out, with hits kept by preference.
Pf apPOL block – Pf-apPOL DNA polymerase inhibition; 210,000 tested, 0.25% active; AID 1794808; Recombinant Pf-apPOL, molecular beacon fluorescence, 1.5 h; inhibition, % at 10 µM
mHTT-CaM PPI inh – inhibitors of human mutant huntingtin-calmodulin interaction | P42858 | AlphaScreen His-mHTT/GST-CaM binding, luminescence | inhibition, % at 15 µM | 190,000 tested, 3.6% active | AID 1671202;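 further: 0% = both proteins with DMSO and 100% = one protein alone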
* hit, by the source's call; i = inactive; / = no result given. No stated cut-off is given here; in the data, active means inhibition above about 50%; inactive means the rest.

SMILES | Pf apPOL block | mHTT-CaM PPI inh
COc1cccc(NC(=O)N2CCCc3ccccc32)c1 | -11 | /
COc1ccc(CCC(=O)Nc2cccc(N3CCCC3=O)c2)cc1 | -7 | -8
O=[N+]([O-])c1ccc(N2CCOCC2)c(Cl)c1N1CCOCC1 | 0 | 3
CCCc1nnsc1C(=O)NCC(O)c1cccs1 (stereo unspecified) | -2 | -27
CC(=O)c1cccc(Nc2nc(-c3ccccc3)cs2)c1 | -3 | 22
COc1cccc(OCCCOc2cc(C=O)ccc2OC)c1 | -3 | -74
C=CCSc1nnc2c(n1)OC(/C=C/c1ccco1)Nc1ccccc1-2 (stereo unspecified) | -8 | 30
CCn1cc2c3c(cccc31)CN(C(=O)Nc1ccc(OC)c(F)c1)CC2 | -3 | 4
COc1ccc(/C=C2/C(=O)ON=C2C)cc1Cl | -5 | 12
Cc1ccccc1NC(=O)Cc1nc(-c2ccccn2)n[nH]1 | -10 | 100*
O=C1OCCN1C(=O)[C@H]1[C@H](c2ccc(F)cc2)C(c2ccccc2)=NN1c1ccccc1 | 1 | -33
Cc1cc(NC(=O)C2CCN(S(=O)(=O)c3ccc(F)cc3)CC2)n(C)n1 | 0 | -8
O=C(COc1nsnc1N1CCOCC1)Nc1ccc(F)cc1 | -8 | 0
Cc1ccc(-c2nc(C(=O)Nc3ccc(F)cc3)cs2)n1C | 2 | 58*
Cc1ccc(S(=O)(=O)N2CCC(c3nc(C(=O)N4CCOCC4)c(C)o3)CC2)c(C)c1 | -9 | 15
Cc1cc(OCC(=O)NC(C)C)ccc1Cl | 2 | 90*
Cc1cccc(C2=NN(c3ccccc3)[C@H](CO)[C@H]2c2ccc(Cl)cc2)c1 | -3 | 92*
O=C1S/C(=C\c2ccc(F)cc2)C(=O)N1CNc1ccccc1 | -2 | 57*
O=C1/C(=C/c2ccccn2)CC/C1=C\c1ccccn1 | -8 | 4
Cc1cc(C)cc(N2CCC(C(=O)NCc3ccccc3)C2=O)c1 (stereo unspecified) | -2 | -2
Cc1cc(C)nc(SC2=CS(=O)(=O)c3ccccc32)n1 | 25 | -2
Cc1ccccc1NC1=CC(=NS(=O)(=O)c2ccc(F)cc2)c2ccccc2C1=O | 3 | 96*
c1ccc(C2=NC(c3ccccc3)(c3ccccc3)c3ccccc3N2)cc1 | / | 61*
COc1ccc(C2CC(c3ccccc3)Nc3nnnn32)cc1 (stereo unspecified) | 2 | -1
CC(C)(C)n1nc2c(c1NC(=O)c1c(F)cccc1F)CS(=O)C2 (stereo unspecified) | -5 | 2
SMILES | Pf apPOL block | mHTT-CaM PPI inh
COc1ccc(N=C2C(=O)Nc3cc(Br)c(C)cc32)cc1 | -3 | 66*
Cc1cccc(NC(=O)COc2c(C)cc(Cl)cc2Cl)n1 | 58* | -8
Cn1nc(C(=O)NCc2ccc(F)cc2)c2c1CCN(C(=O)c1ccccc1F)C2 | -13 | 82*
CC(=O)Nc1cccc(N2CC(C(=O)Nc3ccc(F)cc3C)CC2=O)c1 (stereo unspecified) | 87* | 4
CCCN1CCN(c2ncc3c(n2)CCN(Cc2cc(F)cc(F)c2)C3)CC1 | -1 | 11
O=C(CCS(=O)(=O)c1cccs1)Nc1ncc(Br)s1 | -4 | 9
CCOc1cc(/C=C2\Sc3ccccc3C2=O)cc(I)c1O | -6 | 71*
CCc1noc(-c2cccnc2N2CCCN(C(=O)c3ccco3)CC2)n1 | -3 | 8
COc1cc(C)nc2ccc(NC(=O)Nc3ccc(Cl)cc3)cc12 | 3 | 25
O=C1Nc2ccc(I)cc2C1=Cc1cc(Br)c(O)c(Br)c1 | -124 | /
Cc1ccc(Cl)cc1N1CCN(C(=O)C2Oc3ccccc3NC2=O)CC1 (stereo unspecified) | 0 | 81*
O=c1cc2oc3cc(O)c(O)cc3c(-c3ccccc3)c-2cc1O | 8 | 69*
COc1ccc(N2CCN(C(=O)c3csc4c3CCCC4)CC2)cc1 | -1 | 28
CCOc1ccccc1-c1noc(-c2cc(-c3ccccc3)n[nH]2)n1 | 6 | 22
CC1CCc2c(sc3nc(-c4ccco4)oc(=O)c23)C1 (stereo unspecified) | / | -9
Cc1nc(C)c(-c2csc(NCc3ccco3)n2)s1 | -6 | 12
O=C1NN(c2ccccc2)C(=O)/C1=C/c1cccc(Br)c1 | -3 | 54*
Cc1ccccc1-c1nsc(SCC(=O)NCc2ccccc2)n1 | -5 | -10
CSc1ccc(CN2CCN(CCO)CC2)cc1 | -1 | -1
COc1ccc(C=C2Oc3c(ccc4c3CN(CCN3CCOCC3)CO4)C2=O)c(OC)c1 | -36 | 55*
Cc1cc(C)c(C2=NC(c3ccccc3)(c3ccccc3)c3ccccc3N2)c(=O)[nH]1 | -8 | 32
COc1cc(OC)c(C=Nc2ccc(O)cc2)cc1Br | 3 | 64*
O=C(NCc1cccnc1)[C@@H]1CC=C[C@@H]2CCN(Cc3ccc(Cl)c(Cl)c3)C(=O)[C@@H]21 | -6 | 59*
COCCCN1C(=S)NC2c3cc([N+](=O)[O-])ccc3OC1(C)C2C (stereo unspecified) | -4 | 0
CCCCC[C@@H](C)N1C[C@@H](COCc2ccccc2)Oc2cc(N3CC[C@H](N(C)C)C3)ccc2S1(=O)=O | -6 | 100*
SMILES | Pf apPOL block | mHTT-CaM PPI inh
CCOc1ccc(N=c2scc(-c3ccc(Br)cc3)n2CCO)cc1 | -4 | 19
CCNC(=O)CCC(=O)N1CC2CCCN2c2ccccc21 (stereo unspecified) | -3 | 11
Cc1ccccc1-n1nc2c(c1NC(=O)c1ccco1)CSC2 | -2 | 38
CS(=O)(=O)Nc1cccc2cccnc12 | -4 | 47
Cc1cc(I)cc2c1NC(C(=O)O)C1CC=CC21 (stereo unspecified) | 1 | -1
CCc1ccccc1NC(=O)c1ccc(Cl)cc1 | 0 | -10
O=C(/C=C/c1ccc2c(c1)OCO2)Nc1c2c(nn1-c1ccc([N+](=O)[O-])cc1)CSC2 | -2 | 37
CC(C)COC(=O)Oc1c(Cl)cc2oc(=O)sc2c1[N+](=O)[O-] | 3 | 82*
O=C(CN1CCc2ccccc2C1)Nc1nc(-c2ccccc2)cs1 | -7 | 6
CCCSc1nnc2c(n1)OC(/C=C/c1ccco1)Nc1ccccc1-2 (stereo unspecified) | 2 | 54*
Fc1ccc(C2Nc3ccc(Br)cc3C3C=CCC32)cc1 (stereo unspecified) | -1 | 15
COCC(C)NC(=O)C(c1ccccc1)c1ccccc1 (stereo unspecified) | -9 | -9
Cn1c(=O)c2c(-c3ccccc3)n(-c3ccc(F)cc3)cc2n(C)c1=O | 75* | 41
Cc1cccc(C2=NN(c3ccccc3)[C@H](CO)[C@H]2c2ccccc2)c1 | -3 | 87*
c1ccc(CCN2CCc3nc(N4CCN(c5ccccn5)CC4)ncc3C2)cc1 | 1 | 60*
